According to PubChem BioAssay (NCATS):
Records with an inconclusive call do not appear. Calls of active or inactive are those of the source. Calls follow the shape of the dose curve; as a rule, active = well fitted inhibition curve with a large enough effect; inconclusive = small, poorly fitted or top-dose-only effect; inactive = flat fitted curve, though single readings scatter. Where a SMILES comes first, the peptide text is derived from it. The star is where a group is joined. AMC = Cc1cc(=O)oc2cc(N*)ccc12; Cbz = O=C(OCc1ccccc1)*

Tests used:
Assay in all cases: Cytotoxic Profiling of Annotated Libraries Using Quantitative High-Throughput Screening (AID 1296008); also: nearly all actives have a fitted effect of over 60% in size
Conditions in all cases: Five cell lines viability, CellTiter-Glo ATP luminescence, 48-72 h; max response: stronger effect = lower value
CRL-7250 = normal cell line; test system: CRL-7250
Procedure, shortened: (§1)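 Cytotoxicity was measured as CellTiter-Glo ATP luminescence, read after 10 min at room temperature. Compound treatment of the cells lasted 48 or 72 hr at 37 degrees Celsius in a qHTS format.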

HEK293 = test system: HEK293
Procedure, shortened: as §1

HaCat = test system: HaCat
Procedure, shortened: as §1

KB-3-1 = test system: KB-3-1
Procedure, shortened: as §1

NIH3T3 = test system: NIH3T3
Procedure, shortened: as §1

Measured: max response
% is scaled to controls: 0 for no effect and ±100 for the full control effect.

COC(=O)[C@H](O)[C@H]1C(C)(C)[C@H](OC(C)=O)[C@@]2(O)C(=O)[C@]1(C)C1CC[C@]3(C)C(CC(=O)O[C@H]3c3ccoc3)[C@]13O[C@@H]32 (stereo not given in full)
inactive: CRL-7250 | HEK293 -3.86% | HaCat 4.44% | KB-3-1 -6.4% | NIH3T3

CC1(C)CC[C@]2(C(=O)O[C@@H]3O[C@H](CO)[C@@H](O)[C@H](O)[C@H]3O)CC[C@]3(C)C(=CCC4[C@@]5(C)CC[C@H](O[C@@H]6O[C@H](C(=O)O)[C@@H](O[C@@H]7O[C@H](CO)[C@@H](O)[C@H](O)[C@H]7O)[C@H](O)[C@H]6O[C@@H]6O[C@H](CO)[C@@H](O)[C@H](O)[C@H]6O)C(C)(C)C5CC[C@]43C)C2C1 (stereo not given in full)
inactive: CRL-7250 -7.32% | HEK293 -5.89% | HaCat | KB-3-1 9.55% | NIH3T3

C=C[C@@]1(C)CCC2=C([C@H]1OC(C)=O)[C@H](OC(C)=O)CC1[C@](C)(C(=O)OC)CC[C@H](OC(C)=O)[C@]21C (stereo not given in full)
inactive: CRL-7250 -6.44% | HEK293 0.95% | HaCat | KB-3-1 | NIH3T3

COCC1OC(OC(C)(C)C2CCC3(C)C=C(C4CCC5C4(C)CC(O)C4OC(C(C)(C)O)CCC45C)CCC3O2)C(NC(C)=O)C(O)C1O (stereo not given)
inactive: CRL-7250 | HEK293 2.29% | HaCat | KB-3-1 7.28% | NIH3T3 1.37%

C=C1CCC2C(C)(C(=O)O)CCCC2(C)C1CC/C(C)=C\CO (stereo not given)
inactive: CRL-7250 -2.2% | HEK293 -6.37% | HaCat | KB-3-1 | NIH3T3

Cc1cc(=O)oc2cc(NC(=O)[C@H](CCC(=O)O)NC(=O)[C@H](CC(C)C)NC(=O)[C@H](CC(C)C)NC(=O)OCc3ccccc3)ccc12 (Cbz-Leu-Leu-Glu-{AMC})
inactive: CRL-7250 -3.16% | HEK293 -3.22% | HaCat | KB-3-1 3.3% | NIH3T3 -20.3%
